Reference: PubChem BioAssay AID2508 (National Center for Advancing Translational Sciences (NCATS), 2010)
Inconclusive results are not listed. Calls of active or inactive are those of the source. The call rests on the fitted dose curve; in most records, active means well fitted inhibition curve with a large enough effect; inconclusive means small, poorly fitted or top-dose-only effect, or effect the other way; inactive means no such curve, though single readings can be large or run the other way.

Experiment: Confirmatory Assay for General miRNAs Modulators and/or Inhibitors/Activators of miR-21
Conditions: HeLa miR-21 FLuc reporter, luminescence, 48 h; series mostly up to 38.3 µM; activity change, negative = inhibition: at the top concentration
From the text: MLSCN Grant: 1 R21 NS059478-01 Assay Provider: Qihong Huang, The Wistar Institute NCGC Assay Overview: MicroRNAs (miRNAs) are endogenously encoded small (~20-25 nucleotides), nonprotein-coding RNAs that are involved in post-transcriptional repression of target messenger RNAs (mRNAs) (Le and Hannon, 2004). Estimated to be involved in the regulation of 30% of all protein-coding mRNAs (Filipowicz et al., 2008), miRNAs play a significant role in many biological processes including cellular differentiation and tissue development (Ghildiyal and Zamore, 2009).
NCGC Assay Protocol Summary: Reagents: HeLa cells stably expressing firefly luciferase (FLuc) under the control of a CMV promoter (upstream) and a miR-21 binding sequence directly downstream of the gene. These cells endogenously express miR-21. Control compounds used were compound C3 (provided by collaborator), N6-phenyladenosine (MP Biomedicals, 0215379625), and DMSO. Assay Summary: 6uL of HeLa miR-21-FLuc cells in assay buffer (DMEM, Invitrogen #21063-029; 10% FBS, HyClone #SH30071.03) were dispensed at 2000cells/well (3.3 x 10^5 cells/mL) into Greiner solid-white TC-treated 1536-well plates using a Multidrop Combi (Thermo Fisher Scientific). Plates were incubated for one hour at 37 degree Celsius, 95% humidity, 5% CO2. These assay plates were then treated with 23nL of compound or DMSO using a Kalypsys pin tool, which allows for delivery of a 24-point titration of each compound to the assay plate, with a final compound concentration ranging from approximately 40uM to 5pM. Assay plates were then incubated for 48 hours. After incubation, plates were allowed to come to RT for one hour prior to delivery of 3uL of 3X luciferase detection reagent. After a 15 minute incubation to allow for cell lysis, luciferase activity was measured using a ViewLux CCD imager (PerkinElmer), with an average exposure time of 2-12 seconds. Keywords: NIH Roadmap, MLPCN, MLSMR, qHTS, miR-21, microRNA, firefly luciferase, FLuc.
For COc1ccc(NC(=O)CSc2nnc(-c3cccs3)o2)cc1, the Potency was 10 µM (active). In the case of CCC(=O)n1nc(-c2cccnc2)nc1NCc1ccc(F)cc1, the “activity change, negative = inhibition” value is reported as -17% (inactive). With CC(=O)Nc1nc2c(C)cc(NC(=O)C3CCCCC3)cc2s1 the Potency was 1.79 µM (active). With COc1ccccc1C(=O)n1nc(-c2ccco2)nc1NCc1ccc(Cl)cc1 the Potency was 12.6 µM (active). For COc1cccc(-n2nnc(-c3nc(-c4cccs4)no3)c2N)c1, the Potency was 0.895 µM (active). For O=C(CSc1nnc(-c2ccccn2)o1)Nc1cccc(Cl)c1, the Potency was 2.52 µM (active). With Cc1ccc(CNc2nc(-c3ccco3)nn2S(C)(=O)=O)cc1 the Potency was 4 µM (active). With CC1=C(c2ccc(C)c(C)c2)S(=O)(=O)N=C1N1CCC(C(=O)NCCc2ccc(Cl)cc2)CC1 the “activity change, negative = inhibition” value was 27.4% (inactive). With COc1ccc(-c2csc(NC(=O)COC(=O)c3ccc(Br)o3)n2)cc1 the Potency was 2.83 µM (active). With Cc1c(-c2nsc(NC(=O)c3cccs3)n2)nnn1-c1ccc(Cl)cc1 the Potency was 14.2 µM (active). For COc1ccccc1NC(=O)c1sc2nc3c(cc2c1N)CN(Cc1ccccc1)CC3, the “activity change, negative = inhibition” value was -1.25% (inactive). For Cc1ccc(Nc2ncnc(N)n2)cc1C, the Potency was 11.3 µM (active). With COc1ccc(-n2nnc(-c3nc(-c4cccs4)no3)c2N)cc1OC the “activity change, negative = inhibition” value was -4.89% (inactive). In the case of COc1ccc(NC(=O)CSc2nc(SC)ns2)c(OC)c1, the Potency is reported as 4 µM (active). In the case of COc1ccc(-c2nc(SCc3ccccc3)n(S(C)(=O)=O)n2)cc1, the Potency is reported as 10 µM (active). In the case of Clc1ccc(-n2ncc3c(NCc4ccccn4)ncnc32)cc1, the Potency is reported as 4.49 µM (active). In the case of COc1ccc(OCC(=O)Nc2ccc(-c3nc4cc(C)c(C)cc4o3)cc2)cc1, the Potency is reported as 0.4 µM (active). For Cc1c(-c2nnc(SCC(=O)Nc3ccccc3F)o2)nnn1-c1ccc(F)cc1, the Potency was 3.56 µM (active). In the case of N#Cc1cc2cc3c(cc2nc1SCC(=O)N1CCOCC1)OCO3, the Potency is reported as 1.13 µM (active). In the case of O=C(CSc1nnc(-c2ccc(Cl)cc2)o1)Nc1ccc(F)cc1, the Potency is reported as 1.79 µM (active). For O=C(CSc1nnc(-c2ccc(O)cc2)o1)Nc1ccccc1Br, the Potency was 1.79 µM (active). In the case of Cc1cccc(-n2nnc(-c3nc(-c4cccs4)no3)c2N)c1, the Potency is reported as 0.634 µM (active). For Cc1ccc(SCC(=O)Nc2ccc3oc(-c4ccc(F)cc4)nc3c2)cc1, the Potency was 15.9 µM (active). With COc1ccc(CNc2nc(-c3ccco3)nn2C(=O)CC(C)C)cc1 the Potency was 11.3 µM (active). For O=S(=O)(c1ccc(F)cc1)n1ccc(-c2cnc(-c3ccccc3)s2)n1, the Potency was 5.65 µM (active). For CC(C)C(=O)Nc1nc2c(s1)CC(C(C)(C)C)CC2 (stereo not given), the Potency was 2.83 µM (active). With Nc1c(-c2nc(-c3cccs3)no2)nnn1-c1cccc(F)c1 the Potency was 0.318 µM (active). With O=C(CSc1nnc(-c2ccc(C(F)(F)F)cn2)o1)Nc1cccc(Cl)c1 the Potency was 2.25 µM (active). In the case of Cc1cc(C)cc(NC(=O)CSc2nnc(CNC(=O)c3ccco3)o2)c1, the “activity change, negative = inhibition” value is reported as 1.68% (inactive). In the case of Cc1cccc(OCc2nnc(SCC(=O)Nc3ccc(N4CCOCC4)cc3)o2)c1, the “activity change, negative = inhibition” value is reported as -7.71% (inactive). With CC(=O)c1cnc2nc(SCc3ccccc3)nn2c1C the Potency was 6.34 µM (active). For Cc1nnc(SCc2nc(N)nc(Nc3ccccc3)n2)s1, the Potency was 22.5 µM (active). For COc1ccc(NCc2cccn2-c2nnc(N3CCC(C)CC3)s2)c(OC)c1, the Potency was 3.56 µM (active). For Cc1c(-c2nc(-c3ccc(C(F)(F)F)cc3)no2)n(C)oc1=O, the Potency was 0.318 µM (active). With CC(C)COc1ccc(C(=O)Nc2cc(-c3ccccc3)no2)cc1 the Potency was 3.56 µM (active). For c1ccc(C2=Nn3c(nnc3-c3cc(-c4ccccc4)n[nH]3)SC2)cc1, the “activity change, negative = inhibition” value was 11.4% (inactive). For O=C(COc1ccccc1F)Nc1ccc(-c2nc3ccccc3s2)cc1, the Potency was 1.26 µM (active). For Cn1c(=O)[nH]c2cc(-c3noc(-c4ccc(F)cc4)n3)ccc21, the Potency was 10 µM (active). In the case of Cc1ccc(CNc2nc3nc(C)c(Cl)c(C)n3n2)cc1, the Potency is reported as 4 µM (active). With COCC(=O)Nc1c(C(=O)Nc2ccc3c(c2)OCCO3)oc2ccccc12 the Potency was 0.449 µM (active).
